Compound activity from PubChem.
FMDV antiviral: antivirals against foot and mouth disease virus; FMDV antiviral cell-based qHTS; Potency, µM (top dose mostly 57.9 µM), for the others: at the top dose activity change, negative = inhibition, most hits filed as inhibitors; hit rate 1.2% among 410,000; calls by dose curve; tested in HEK293T cells; further: read-out not given here; nearly all actives have a fitted effect of over 45% in size
Sm TGR block: blocks Schistosoma mansoni thioredoxin glutathione reductase | Q962Y6 | purified TGR, DTNB reduction, TNB absorbance 405 nm | Potency, µM (titrated, usually from 114 µM), inactives show at the top dose activity change, negative = inhibition, usual class: inhibitors | hit rate 3% among 360,000 | AID 485364; further: nearly all actives have a fitted effect of over 60% in size
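Kinetic colorimetric format: TGR-catalysed, NADPH-driven DTNB reduction monitored via TNB absorbance. Enzyme dispensed at 20 nM; compound exposure 15 min at room temperature before reaction start.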
MARV entry inh: blocks Marburg virus binding to or entry into cells. hit rate 1.8% among 300,000. AID 540276. Marburg virus pseudotyped entry inhibition, cell reporter. Potency, µM (highest dose often 37.8 µM), for inactives: top-dose activity change, negative = inhibition, most hits filed as inhibitors; calls by dose curve; tested in HEK293 cells
RE007 growth inh: less growth of the S. pombe RE007 Vpr strain | S. pombe RE007 Vpr strain, BacTiter-Glo ATP luminescence, 24 h | Potency, µM (doses to about 92.2 µM), for the others: top-dose activity change, negative = less growth, most hits filed as inhibitors | hit rate 0.21% among 360,000 | AID 651644; active means well fitted falling curve with a large enough effect; inconclusive means small, poorly fitted or top-dose-only effect; inactive means no such curve, though single readings can be large or run the other way; further: nearly all actives have a fitted effect of over 50% in size
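Fission yeast strain RE007, carrying one chromosomally integrated HIV-1 vpr copy, was seeded at OD 0.01 in PMG+AL medium with 23 nL pinned compound. After 24 h at 30 °C and 99% humidity, viability was read by BacTiter-Glo luminescence.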
Lassa entry inh: inhibitors of Lassa virus binding or cell entry; Potency, µM (titrated, usually from 37.9 µM), for the others: at the highest dose activity change, negative = inhibition, most hits filed as inhibitors; hit rate 1.2% among 300,000; Lassa virus pseudotype entry inhibition, cell reporter; calls by dose curve; tested in HEK293 cells; further: nearly all actives have a fitted effect of over 50% in size
HCV inhibitor: blocks hepatitis C virus | AID 651820 | hit rate 3.4% among 340,000 | Huh7.5.1 HCVcc-Cre infection, luciferase reporter, 44 h | Potency, µM (doses to about 41.8 µM), for inactives: top-dose activity change, negative = inhibition, actives largely listed as inhibitors
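Compounds are dispensed onto cells plated 4 h earlier at 1,000 per well, with HCVcc-Cre virus (about 0.5 moi) added next. Following 44 h of culture, luminescent signal is measured for 15 sec after 15 min with substrate at room temperature.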
Numbers without * were called inactive; u = inconclusive; x = no result shown; ! = repeats disagree; [ ] = another dose, or the depositor's remark. Only some compounds are listed: those with a hit (about 7.2% of all), similar ones and a draw of the others. Unless noted, the call rests on the fitted dose curve; in most records, active means well fitted curve in the direction sought with a large enough effect; inconclusive means small, poorly fitted or top-dose-only effect, or another doubt; inactive means no such curve, though single readings can be large; an effect the other way counts as inactive or inconclusive. On the % scale 0 is the no-effect control and ±100 the full control effect; potency means the concentration at half of the fitted maximal effect.

SMILES	FMDV antiviral	Sm TGR block	MARV entry inh	RE007 growth inh	Lassa entry inh	HCV inhibitor
Nc1ccc(C#Cc2ccccc2)cc1	17%	13%	-22%	-11%	19%	u
CC(/C=N/Nc1ccc2nncn2n1)=C\c1ccccc1	14%	45µM*	x	18%	x	-3%
COc1cccc(/C=C/C2=CC(C)(C)NC(=S)N2)c1	18%	x	7%[46.1 µM]	8%	u	-25%
COc1ccccc1N(C)S(=O)(=O)c1ccc(C(=O)Nc2cc(F)ccc2C)cc1	-17%	x	9%[46.1 µM]	-4%	u	6.3µM*
O=C(NC1CCCC1)c1ccc2c(=O)n(Cc3ccccc3)c(SCc3cccc([N+](=O)[O-])c3)nc2c1	-12%	-3%	x	x	-12%[46.1 µM]	x
CC(=O)Nc1ccc(Nc2nc(-c3ccccc3)nc3ccccc23)cc1	u	2%	u	-9%	u	10µM*
Cc1ccc(NC(=O)CN2CCCC2c2cccs2)cc1S(=O)(=O)N1CCCCC1 (configuration not stated)	u	0%	x	-11%	x	7.9µM*
CCC(C)(C)NC(=S)Nc1ccc(-c2nc3ccc(C)cc3s2)cc1	30%	-6%	u	x	u	-21%
COc1ccc(O[C@@H]2[C@H](O)CO[C@H]2/C=C/C#Cc2ccccc2)cc1	x	x	8%[14.2 µM]	x	x	x
COc1ccccc1CNC(=O)CN1C(=O)CCc2cc(S(=O)(=O)N3CCOCC3)ccc21	1%	-1%	x	x	u	x
NNC(=O)CN1CCCc2ccccc21	19%	-13%	u	-9%	11%	14%
CN(C)c1nc(N(C)C)nc(N(C#N)CCOc2ccccc2)n1	u	3%	-23%	10%	-20%	11µM*
Cc1ccc(-c2cc(-c3ccc(C)cc3)[n+](-c3ccccc3)c(-c3ccc(C)cc3)c2)cc1	7.1µM*	-4%	x	-13%	x	25µM*
Cc1ccc(SCc2nc(N)nc(Nc3ccccc3C)n2)cc1C	13%	5%	x	-6%	x	13µM*
CC(=O)Nc1ccc(S(=O)(=O)N2CCN(CCCOc3ccccc3Cl)CC2)cc1	12%	-26%	21%	0%[3.69 µM]	22%	7%
COc1ccc(S(=O)(=O)n2nc(-c3ccc(Cl)cc3)cc2N)cc1OC	-13%	-16%	x	-3%	x	u
Cc1cnc(CNc2nc(-c3ccc(C(=O)N(C)C)cc3)nc3ccccc23)cn1	76%	x	x	x	x	x
Cc1nn2c(=O)cc(COC(=O)c3cccc(NC(=O)c4cccs4)c3)nc2s1	10µM*	5%	x	x	20%[46.1 µM]	x
O=C1[C@@H]2[C@H](ON(c3ccccc3)[C@H]2c2ccncc2)C(=O)N1c1ccc(Br)cc1	x	x	-21%	x	x	x
CC(C)C(O)c1ccc2c(c1)CN(C(=O)c1ccccc1-n1cccn1)CCO2 (configuration not stated)	-2%	x	x	x	x	x
COc1cccc(N2CCN(C(=O)CC(C)(C)CC3=NS(=O)(=O)c4ccccc4N3)CC2)c1	u	7%	-17%[46.1 µM]	-2%	u	11µM*
CCCNC(=O)c1ccc(-c2nc3ccccc3s2)s1	-69%	0%	3.5µM*	u	u	u
CCOc1cccc(/C=C/c2ccc3cccc(O)c3n2)c1O	-1%	4%	u	u	u	14µM*
Oc1c(/C=C/C=C/C=Nc2ccccc2)sc(=S)n1Cc1ccccc1	-4%	11µM*	x	-1%	x	4%
COC(=O)N1CCC2(CCN(Cc3ccc(C#N)cc3)CC2)CC1	-7%	x	x	x	x	x
SMILES	FMDV antiviral	Sm TGR block	MARV entry inh	RE007 growth inh	Lassa entry inh	HCV inhibitor
CCCCCCCCCCCCCCCCOCC(CO)OC(C)=O (configuration not stated)	-8%[6.7 µM]	x	x	x	x	x
O=[N+]([O-])c1ccc2[nH]c3c(c2c1)CCCC3	-16%	3%	x	-29%	x	11µM*
CCCCCCCCCCCCCCCCCC(=O)OC(CC(=O)O)C[N+](C)(C)C (configuration not stated)	x	x	u	x	-8%	x
CC/C(=N\Nc1cccc2ccccc12)c1c(O)[nH]c(=O)[nH]c1=O	u	79µM*	8%	u	7%	u
CCOCC(=O)Nc1nc2ccc(C)cc2s1	-40%	u	-18%	u	11µM*	-13%
CCOC(=O)c1cc(C)sc1/N=C/C1C(=O)NC(=S)NC1=O	-19%	4.5µM*	9%[46.1 µM]	1%	-19%	6%
COCCCn1cc(C(=O)c2cc(Br)ccc2O)cc(C#N)c1=O	-10%	-25%	1.6µM*	-2%	u	-27%
COC(=O)c1cc(CNC(=O)c2cccc(F)c2)cc(NC(=O)c2ccccc2OC)c1	-10%	x	x	x	x	x
Cc1cnc(-n2ncc(C(=O)NCc3ccncc3)c2C2CC2)nc1-c1cccs1	-29%	x	x	x	x	x
CC1=C(C(=O)Nc2cc(C)cc(C)c2)C2(CCCCC2)OC1=O	-9%	-5%	3%[46.1 µM]	x	26%[46.1 µM]	x
COc1ccc(C(=O)NC(=S)NCc2ccco2)cc1OC	-4%	u	-12%	-25%	-12%	-10%
CCCCC(=O)N1CCN(c2nc3ccc(Br)cc3s2)CC1	-12%	-4%	0%[46.1 µM]	-18%	u	11µM*
Cc1ccc(/C(C#N)=C\c2cn(C)c3ccccc23)cc1	x	7%	-2%	x	x	6.3µM*
